Screening results from PubChem.
The list is not random: actives were taken first. Their share in the collection is about 3.5%.
TEAD-YAP inh = TEAD-YAP interaction inhibition, primary screen, TEAD-YAP interaction inhibitor project, luminescence, HEK-TIYL cells | TEAD-Gal4/YAP UAS-luciferase luminescence | inhibition, % at 9.12 µM | 640,000 tested, 1.4% active | AID 1259422, 2018; in the data active means inhibition above about 32%
FBW7 act = FBW7 E3 ligase activators, primary screen, biochemical, AlphaScreen, human | 650,000 tested, 0.13% active | normalized activity (activation), % at 26.1 µM | F-box/WD repeat-containing protein 7 (Homo sapiens), Q969H0 | AlphaScreen FBW7–phospho-cyclin E peptide binding, activator screen; in the data active means normalized activity above about 1.9%;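 further: purified mutant Fbw7 with reduced substrate affinity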
GPR151 ag = activators of human GPR151, primary screen, cell-based, PathHunter beta-arrestin, luminescence; activation, % at 11.2 µM; PathHunter beta-arrestin GPR151 cells; 650,000 tested, 1% active; G-protein coupled receptor 151 (Homo sapiens), Q8TDV0; AID 1508602, 2020; in the data active means activation above about 4.9%
MITF primary = MITF inhibitors, primary screen, biochemical, AlphaScreen, human; Microphthalmia-associated transcription factor (Homo sapiens), O75030; AlphaScreen MITF homodimerization, bead proximity signal; inhibition, % at 2.6 µM; 650,000 tested, 0.91% active; in the data active means inhibition above about 50%
Target sequence (O75030 whole entry, looked up): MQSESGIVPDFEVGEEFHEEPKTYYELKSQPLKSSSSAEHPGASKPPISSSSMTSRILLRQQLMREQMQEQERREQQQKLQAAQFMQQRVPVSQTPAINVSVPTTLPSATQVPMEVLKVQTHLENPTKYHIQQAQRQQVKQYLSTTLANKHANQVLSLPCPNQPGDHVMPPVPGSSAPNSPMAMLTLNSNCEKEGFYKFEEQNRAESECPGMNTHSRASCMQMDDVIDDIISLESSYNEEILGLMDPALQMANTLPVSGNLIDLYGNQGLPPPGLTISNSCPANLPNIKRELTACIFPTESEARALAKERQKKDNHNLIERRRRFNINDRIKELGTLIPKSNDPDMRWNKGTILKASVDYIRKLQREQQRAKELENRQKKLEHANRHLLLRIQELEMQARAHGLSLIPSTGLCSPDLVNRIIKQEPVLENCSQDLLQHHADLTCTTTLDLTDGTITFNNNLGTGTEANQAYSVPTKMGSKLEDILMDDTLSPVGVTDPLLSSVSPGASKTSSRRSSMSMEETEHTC
GPR151 confirm = GPR151 activators, triplicate retest, confirmation, cell-based, PathHunter beta-arrestin, luminescence; shares compounds with GPR151 ag; GPR151 PathHunter beta-arrestin cells, 90 min; % of EA-reagent control over plate median; activation, % at 11.2 µM; 6,700 tested, under 10 active;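 active means mean percent activation across replicates above the confirmation screen cutoff of 4.91%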
GPR119 ag = GPR119 activators in beta-arrestin cells, counter-screen for GPR151 activator project, cell-based, PathHunter beta-arrestin, luminescence, triplicate; shares compounds with GPR151 ag; 90 min; 0 = compound-well median, 100 = enzyme-acceptor control; activation, % at 11.2 µM; 6,700 tested, 0.3% active; AID 1508611, 2020;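 active means mean percent activation in the counterscreen above 29.09%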;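 further: counterscreen on off-target GPR119 to flag nonselective hits from the GPR151 activator screen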
Of the large screens only hits and unclear results are named; the others gave an inactive call (follow-up assays come after a bar, where shown); ! = not active in a repeat.

CN1CCC(N(C(=O)CCC(=O)O)C2CC2)CC1	GPR151 ag 8.8 | GPR151 confirm inactive | GPR119 ag inactive
CC(O)CC(=O)N1CCc2cc(S(=O)(=O)N(C)C)ccc21 (centres undefined)	GPR151 ag 5.3 | GPR151 confirm inactive | GPR119 ag inactive
CCCNC(=O)c1cncc(-c2ccc(C(=O)NC3CC3)cc2)c1	GPR151 ag 5.7 | GPR151 confirm inactive | GPR119 ag inactive
COc1ccc(NC(=O)CSc2nc3ccccc3c(=O)n2CCCC(=O)NCc2ccccc2)c(OC)c1	GPR151 ag 7.5 | GPR151 confirm inactive | GPR119 ag inactive
Cc1ccc(C)c(N2C(=O)/C(=C/c3ccc(Cl)cc3)C=C2c2ccccc2)c1	none
COc1ccc(C)cc1NC(=O)CN(c1cccc(Cl)c1Cl)S(C)(=O)=O	none
COc1cccc(/C=N/NC(=O)C(C)Nc2ccc(C)cc2)c1O (centres undefined)	GPR151 ag 12 | GPR151 confirm inactive | GPR119 ag inactive
COc1ccc(-c2cc(C(=O)NCC(C)C)on2)cc1OC	GPR151 ag 7.8 | GPR151 confirm inactive | GPR119 ag inactive
O=C(CSc1nc2ccccc2[nH]1)Nc1ccc(F)c([N+](=O)[O-])c1	none
COc1ccccc1OC1OC2COC(c3ccco3)OC2C(O)C1NC(C)=O (centres undefined)	GPR151 ag 15 | GPR151 confirm inactive | GPR119 ag inactive
CCSc1nc2c(c(=O)n(C)c(=O)n2C)n1Cc1c(F)cccc1Cl	GPR151 ag 5.2 | GPR151 confirm inactive | GPR119 ag inactive
CCN1C(=O)C2(c3ccccc31)c1c(oc3ccccc3c1=O)C(=O)N2CCCOC(C)C (centres undefined)	none
CC(C)N(CCNC(=O)c1ccc2nc(Nc3ccnn3C)sc2c1)C(C)C	GPR151 ag 6.8 | GPR151 confirm inactive | GPR119 ag inactive
CCOC(=O)N1CCC(n2c(SCC(=O)NCCc3ccc(S(N)(=O)=O)cc3)nc3ccsc3c2=O)CC1	none
CCN(CC)Cc1cccc2cccnc12	none
O=C(CSc1nc2ccc(Nc3nc(Nc4ccccc4)nc(N4CCCC4)n3)cc2s1)c1ccc(Br)cc1	none
Clc1ccc(Cn2ncc3c(N4CCCC4)ncnc32)cc1	GPR151 ag 8.4 | GPR151 confirm inactive | GPR119 ag inactive
Cc1ccc(-c2nc(NCc3ccccc3)c3ccccc3n2)cc1	none
CC(=O)NC1(c2ccccc2)CCN(C(=O)C2CC2)CC1	none
O=C(Nc1nc(-c2ccncc2)cs1)c1ccccc1I	GPR151 ag 6.3 | GPR151 confirm inactive | GPR119 ag inactive
COCCNC(=O)c1sc2ncn(CC(=O)N3CCCCC3C)c(=O)c2c1C (centres undefined)	none
Nc1c(Br)cc(Br)cc1CNC1CCC(O)CC1 (centres undefined)	GPR151 ag 5.7! | GPR151 confirm inactive | GPR119 ag inactive
COc1nc(NCCCN2CCCC2=O)nc(-c2ccc(C(N)=O)cc2)n1	GPR151 ag 8.5 | GPR151 confirm inactive | GPR119 ag inactive
CCOc1ccc(C2=C/C(=C/c3cccs3)C(=O)O2)cc1	GPR151 ag 5.8 | GPR151 confirm inactive | GPR119 ag inactive
COc1ccccc1N1CCN(C(c2ccc(N(C)C)cc2)c2nnnn2C(C)C)CC1 (centres undefined)	GPR151 ag 5.3 | GPR151 confirm inactive | GPR119 ag inactive
Cn1c(CCNC(=O)c2ccccc2)nc2cc(NC(=O)NC3CCCCC3)ccc21	none
CC1CCCC(C)N1NC(=S)Nc1ccccc1 (centres undefined)	GPR151 ag 4.9 | GPR151 confirm inactive | GPR119 ag inactive
Nc1nc(Nc2ccccc2)cc(-c2cccs2)n1	GPR151 ag 6.2 | GPR151 confirm inactive | GPR119 ag inactive
Cc1ccc(CS(=O)(=O)CCC(=O)NCCN(C)Cc2ccccc2)cc1	GPR151 ag 7.7 | GPR151 confirm inactive | GPR119 ag inactive
CC1(C)CC(=O)C(C=NCCN2CCN(C3CC(=O)N(c4ccccc4)C3=O)CC2)=C(O)C1 (centres undefined)	none
O=C(CSC1=NCCS1)Nc1ccc(NC(=O)CSC2=NCCS2)cc1	none
Cc1ccc2c(c1)OCC(c1nc3ccc(-c4ccncc4)cc3[nH]1)O2 (centres undefined)	GPR151 ag 5.1 | GPR151 confirm inactive | GPR119 ag inactive
CC(Oc1ccc(C(C)(C)C)cc1)C(=O)NC1CCS(=O)(=O)C1 (centres undefined)	GPR151 ag 5.2 | GPR151 confirm inactive | GPR119 ag inactive
CC1=C(C(=O)OC2CCCC2)C(c2ccc(O)cc2)C2=C(CC(c3ccccc3)CC2=O)N1 (centres undefined)	none
COc1ccc(CN2CCN(Cc3ccc(SC)cc3)CC2)c(OC)c1OC	none
O=C(N/N=C/c1cc(Cl)cc([N+](=O)[O-])c1O)c1ccccc1O	GPR151 ag 5.1 | GPR151 confirm inactive | GPR119 ag inactive
CC(=O)c1c(Nc2ccccc2C)oc(C)cc1=O	none
CCC1CCC2(CC1)SCC(=O)N2c1ccc(F)cc1 (centres undefined)	GPR151 ag 6.4 | GPR151 confirm inactive | GPR119 ag inactive
CC(=O)c1cccc(CN2CCCC(CNC(=O)c3cccs3)C2)c1 (centres undefined)	GPR151 ag 10 | GPR151 confirm inactive | GPR119 ag inactive
Cc1ccc(NC(=O)c2cnn(-c3ccccc3)c2NC(=O)c2ccc(Cl)cc2)cc1	GPR151 ag 5.6 | GPR151 confirm inactive | GPR119 ag inactive
COC(=O)COc1ccc2c(=O)c(-c3ccc4c(c3)OCCO4)coc2c1	none
O=C(CSc1n[nH]c(-c2ccncc2)n1)c1ccc(F)cc1	none
CCN1CNC(=S)N(c2ccc(F)c(Cl)c2)C1	GPR151 ag 6.0 | GPR151 confirm inactive | GPR119 ag inactive
CCN(CC)c1nc(NCCN2CCOCC2)nc(Nc2ccc3ncccc3c2)n1	none
O=C(Cc1ccc(Br)cc1)Nc1ncc([N+](=O)[O-])s1	none
O=C(Nc1ccc2c(c1)OCO2)c1cccc(Nc2ccc3ncccc3c2)c1	none
COc1ccc(C(Nc2cccc(C)n2)c2ccc3cccnc3c2O)cc1 (centres undefined)	TEAD-YAP inh 88, GPR151 ag 6.7 | GPR151 confirm inactive | GPR119 ag inactive
